Screening data (PubChem)
DRD3 antagonist = blocks the human D3 dopamine receptor. D3R cells, DiscoveRx beta-arrestin luminescence, antagonist mode; stronger effect = lower value. P35462. hit rate 2.5% among 360,000. AID 652054. max response, negative = inhibition, %; in the data active = max response below about -50%; inconclusive = no clear call, values can overlap the other calls; also: % is scaled to controls: 0 for no effect and ±100 for the full control effect
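Cells expressing the human receptor were seeded at 1500 cells/well, incubated overnight at 37 degrees C in 5% CO2, then exposed to library compounds with dopamine controls for 90 minutes at 37 degrees C before luminescent detection.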
D1 agonist = activates the human D1 dopamine receptor | AID 504660 | activation, % at 2 µM | HEK293 T-REx D1 cells, calcium flux, agonist mode | hit rate 1% among 360,000; in the data active = activation above about 30%; also: 0% is about no effect
Target sequence (P21728 whole entry, looked up): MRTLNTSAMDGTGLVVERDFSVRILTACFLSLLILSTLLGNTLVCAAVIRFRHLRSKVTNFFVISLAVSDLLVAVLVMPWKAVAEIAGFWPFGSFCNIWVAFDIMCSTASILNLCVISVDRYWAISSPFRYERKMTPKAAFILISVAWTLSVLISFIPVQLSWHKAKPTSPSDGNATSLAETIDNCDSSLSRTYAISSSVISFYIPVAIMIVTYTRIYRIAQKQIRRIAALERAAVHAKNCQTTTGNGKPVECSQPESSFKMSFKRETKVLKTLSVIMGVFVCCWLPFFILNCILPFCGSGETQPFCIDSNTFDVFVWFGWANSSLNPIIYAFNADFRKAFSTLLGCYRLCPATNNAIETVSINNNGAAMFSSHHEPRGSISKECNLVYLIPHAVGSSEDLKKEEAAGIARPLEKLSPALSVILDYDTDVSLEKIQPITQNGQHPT
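Agonism was scored from calcium flux recorded over 180 s (1 read/s) after pintool compound addition, following a 10-cycle baseline. Cells were inducible force-coupled HEK293 TREx D1, plated overnight at 30 C and loaded with no-wash calcium dye.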
D3 ag = agonists of human D3 dopamine receptor. P35462. D3R DiscoveRx beta-arrestin cells, luminescence, 90 min. max activation, %. hit rate 0.58% among 410,000; in the data active = max activation above about 30%; also: 0% is about no effect
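Agonist-mode cell screen: cells plated at 1500/well and incubated overnight at 37 °C, then exposed to library compounds for 90 min at 37 °C. Detection reagent was added for 30–60 min at room temperature, and luminescence was read.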
D1 antagonist = human D1 dopamine receptor antagonism | P21728 | activity change, negative = inhibition, % at 10 µM | hit rate 3.2% among 360,000 | HEK293 TREx D1 cells, calcium flux, dopamine EC80; stronger effect = lower value; in the data active = activity change below about -30%; also: % is scaled to controls: 0 for no effect and ±100 for the full control effect
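Cells carrying a force-coupled, tetracycline-inducible human D1 receptor report calcium flux. Each well gets a 10 s baseline, compound with 180 s monitoring, then an EC80 dopamine stimulus with a second 180 s kinetic read.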
D1 PAM = human D1 dopamine receptor positive modulation | P21728 | HEK293 TREx D1 cells, calcium flux, dopamine EC20 potentiation | potentiation, % at 10 µM | hit rate 0.036% among 360,000 | AID 504651; in the data active = potentiation above about 30%; also: 0% is about no effect
An asterisk follows results filed as active; ? = inconclusive; . = no result given; ! = a repeat was not active. A selection: hits, their analogues and other compounds. The true share with any hit is near 6%.

SMILES	DRD3 antagonist	D1 agonist	D3 ag	D1 antagonist	D1 PAM
C=C1C(=O)[C@@]23[C@H](O)C[C@@H]4C(C)(C)CC[C@H](O)[C@]4(C)[C@@H]2C[C@H](O)[C@@H]1[C@H]3O	0	0	-18	-9	2
CC(=O)c1cccc(NC(=O)Nc2nnc(N3CCCC3)s2)c1	.	-1	-9	0	-1
Cc1c(C(=O)O)sc2nc(-c3cccs3)cc(C(F)(F)F)c12	-10	2	-6	-11	3
CCN(CC(=O)Nc1c(F)cccc1F)C(=O)Cc1c(C)nc2ccccc2c1C	-1	0	-9	-49*	-2
CCN(c1ccccc1)S(=O)(=O)c1c(-c2ccc(C)cc2)csc1C(=O)OC	.	5	-2	32	11
O=C1C(CO)C(CO)C(CO)C1CO (centres undefined)	-6	.	39*	.	.
O=C(Nc1ccc(S(=O)(=O)NCc2cccnc2)cc1)c1ccccc1Cl	-83*	1	-8	-5	-4
O=C(NCCN1CCN(C(=O)c2cccs2)CC1)c1cccs1	-74*	3	-34	-1	-2
O=C(c1ccccc1)N1CCN(Cc2ccccc2)CC1	?	0	-32	-53*	-5
Cc1cc(SC(C)C(=O)Nc2c(C)n(C)n(-c3ccccc3)c2=O)nc2ccccc12 (centres undefined)	?	0	-1	-32*	-3
COc1ccc(NC(=O)C2CCN(c3cnccn3)CC2)cc1Cl	8	5	2	-58*!	-6
COc1ccc(C)cc1NC(=O)CN1c2ccccc2S(=O)(=O)c2ccccc21	.	10	-13	-1	-6
COc1ccccc1NS(=O)(=O)c1cccc(C(=O)NCC(c2ccco2)N(C)C)c1 (centres undefined)	-68*	5	-35	-12	-3
Cn1c2c(c3ccccc31)CCN(CCCCN1CCN(c3ccccc3)CC1)C2=O	4	.	54*	.	.
COc1ccccc1CNC(=O)C(CC(C)C)NS(=O)(=O)c1ccc2c(c1)oc(=O)n2C (centres undefined)	26	1	-16	-32*!	3
COc1ccc(/C=N/N2CCN(c3ccc(Cl)cc3)CC2)cc1	-2	2	-2	-7	-2
CCn1c(CN2CCN(c3cccc(Cl)c3)CC2)nc2c1c(=O)[nH]c(=O)n2C	.	1	-11	-2	0
COc1ccc(-c2noc(=O)n2Cc2ccccc2F)cc1	-21	4	-4	-30*	-5
COc1cc(NS(=O)(=O)c2ccc3c(c2)CC(C)N3C(=O)C2CCC2)cc(OC)c1OC (centres undefined)	.	-2	.	6	0
CC1=NNC(=O)/C1=C\c1cn(-c2ccccc2)nc1-c1ccc(F)cc1	-69*	2	-3	-54*	-7
O=C(OCCN1CCCCC1)c1c[nH]c2ccccc12	-57*	6	0	-13	-2
O=C1CC(Sc2ncccn2)C(=O)N1c1ccccc1 (centres undefined)	4	0	4	4	-2
N#Cc1nc(Nc2ccc(-c3ccccc3)cc2)nc(NC2CCCC2)n1	.	5	.	21	-5
CCOc1ccc(-c2cn3c(n2)sc2cc(C(=O)NCCCN(CC)CC)ccc23)cc1	.	-1	-18	-16	-5
CC1=C(C(=O)N2CCOCC2)C(c2ccc(Br)cc2)NC(=S)N1c1ccccc1 (centres undefined)	-11	1	8	-42*	-5
SMILES	DRD3 antagonist	D1 agonist	D3 ag	D1 antagonist	D1 PAM
Oc1c(CN2CCN(c3ccccc3)CC2)cc(Br)c2cccnc12	?	0	-15	-87*	-3
COc1ccc(-c2noc(-c3ccc(NCC4CCCO4)c([N+](=O)[O-])c3)n2)cc1 (centres undefined)	.	3	9	-58*	-2
COc1ccc(-c2cc(C(=O)NCc3ccc(F)cc3)c3c(-c4ccc(F)cc4)[nH]nc3n2)cc1OC	.	-1	1	-2	1
COc1ccc(N2CCN(Cc3nc4c(c(=O)n(C)c(=O)n4C)n3C(C)C)CC2)cc1	.	-1	1	-4	-2
Cn1c(=O)oc2cc(S(=O)(=O)NC(Cc3ccccc3)C(=O)Nc3ccc(F)cc3)ccc21 (centres undefined)	.	1	5	-7	1
CC(C)OCCCn1c(=O)c2ccccc2n2c(-c3ccc(F)c(F)c3)nnc12	.	11	-9	-10	-2
Cc1ccc(CNC(=O)CSc2nc3ccccc3nc2Cc2ccc(C)cc2)cc1	.	1	-6	3	-2
Cc1ccccc1C(=O)NNC(=O)C1CCN(C(=O)Nc2ccccc2)CC1	15	0	5	-45*	-7
CCCOC(=O)c1ccc(NC(=O)c2cc(=O)[nH]c3ccccc23)cc1	-14	5	-1	-33*	-2
CC(=O)OCC(=O)[C@H]1CC[C@H]2[C@@H]3CCC4=CC(=O)CC[C@]4(C)[C@H]3CC[C@]12C	3	2	5	-8	-3
